Test systems include DU-145 prostate; K-562 leukemia; MALME-3M melanoma; MDA-MB-231 breast; RXF 393 renal; SF-268 CNS; SF-295 CNS; SF-539 CNS; UACC-257 melanoma; M14 melanoma; HCT-15 colon; HT29 colon; SNB-75 CNS; SNB-19 CNS; U251 CNS; PC-3 prostate; UACC-62 melanoma; LOX IMVI melanoma; SK-MEL-28 melanoma; SK-MEL-5 melanoma.
Common to all, as to assay: NCI-60 one-dose screen, 48 h (100 = growth as untreated, 0 = no growth, -100 = all killed)
Settings in all cases: 10 µM unless noted

This is an account of results in PubChem BioAssay (NCI).

This is part of a sample that, as a whole, favours compounds with a hit. Of some 83,000 tested, about 20% had one in any assay.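 Plates (96-well) were seeded with cells, treated with compound at one concentration, and incubated for 48 hours before percent growth was determined.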 A number with no mark means an inactive call. Active and inactive are the calls of the source. Rule for the calls: active = growth percent below 10; inactive = the rest.

With `CN1CCN(CCCOc2cccc3nc(Nc4cc(Cl)cc(Cl)c4)ccc23)CC1`, the growth was -23.8% (active) in the test on DU-145 prostate; -54.7% (active) with K-562 leukemia; -53.5% (active) with MALME-3M melanoma; -44.6% (active) in the test with MDA-MB-231 breast; 38.8% with RXF 393 renal; 16% in the test on SF-268 CNS. The growth in the test on SF-295 CNS was 40.2%; in the test with SF-539 CNS it was 7.62% (active); in the test with UACC-257 melanoma, -44.6% (active); in the test on M14 melanoma it was -55.7% (active); in the test on HCT-15 colon, -73.6% (active); in the test with HT29 colon it was -80.1% (active). The growth was 36.4% in the test with SNB-75 CNS; 7.72% (active) in the test with SNB-19 CNS; -1.53% (active) in the test on U251 CNS; 3.25% (active) with PC-3 prostate; -57.7% (active) with UACC-62 melanoma; -92.9% (active) with LOX IMVI melanoma. Moreover, the growth with SK-MEL-28 melanoma was -51.2% (active).
Take `Nc1ccc(S(=O)(=O)O)c2ccc(N=Nc3ccc(N=Nc4ccc(S(=O)(=O)O)cc4)c4ccccc34)c(O)c12`: the growth with DU-145 prostate was 110%; in the test on K-562 leukemia, 106%; with MALME-3M melanoma it was 97.6%; with MDA-MB-231 breast it was 94.7%; in the test with RXF 393 renal, 109%; in the test on SF-268 CNS, 101%. Moreover, the growth is 114% in the test with SF-295 CNS; 123% in the test with SF-539 CNS; 109% in the test on UACC-257 melanoma; 99.8% in the test on M14 melanoma; 115% in the test on HCT-15 colon; 103% in the test on HT29 colon. Moreover, the growth in the test on SNB-75 CNS was 76.5%; in the test with SNB-19 CNS, 95.9%; in the test on U251 CNS, 111%; with PC-3 prostate, 91.6%; in the test with UACC-62 melanoma it was 91.3%; in the test with LOX IMVI melanoma, 98.1%. Moreover, the growth in the test with SK-MEL-28 melanoma was 109%.
As for `COc1cc2c(cc1-c1c(C)noc1C)ncc1nc(-c3ccccn3)n([C@H](C)COC(F)F)c12`, the growth in the test on DU-145 prostate was 64.2%; with K-562 leukemia, 32.8%; in the test on MALME-3M melanoma it was 70.1%; in the test on MDA-MB-231 breast it was 41.2%; in the test on RXF 393 renal, 60.8%; with SF-268 CNS, 70.9%. Besides, the growth is 60.4% with SF-295 CNS; 41.7% in the test on SF-539 CNS; 44.4% with UACC-257 melanoma; 49.5% in the test with M14 melanoma; 23.2% in the test on HCT-15 colon; 24.2% with HT29 colon. The growth is 34% in the test on SNB-75 CNS; 60.2% in the test on SNB-19 CNS; 48.8% in the test on U251 CNS; 34% in the test with PC-3 prostate; 23.9% with UACC-62 melanoma; 20.9% in the test on LOX IMVI melanoma. Besides, the growth in the test with SK-MEL-28 melanoma was 67.3%.
With `O=C(Cc1ccccc1Nc1c(Cl)cccc1Cl)NN1C(=O)/C(=C/c2ccc(Br)cc2)SC1=S`, the growth in the test with DU-145 prostate was 109%; in the test with K-562 leukemia, 100%; in the test with MALME-3M melanoma it was 100%; in the test on MDA-MB-231 breast it was 103%; with RXF 393 renal it was 111%; in the test on SF-268 CNS it was 96.8%. The growth in the test on SF-295 CNS was 101%; in the test with SF-539 CNS, 93.6%; in the test with UACC-257 melanoma it was 103%; with M14 melanoma, 103%; with HCT-15 colon it was 104%; in the test with HT29 colon, 109%. For the same compound, the growth in the test on SNB-75 CNS was 86.4%; in the test with SNB-19 CNS, 105%; with U251 CNS, 102%; in the test with SK-MEL-5 melanoma, 98.6%; in the test with UACC-62 melanoma, 101%; in the test on LOX IMVI melanoma it was 97.5%. For the same compound, the growth in the test on SK-MEL-28 melanoma was 105%.
Consider `CC(C)C[C@@H](NC(=O)[C@@H](Cc1ccccc1)NC(=O)c1cnccn1)B1Oc2ccc(C[C@H](NC(=O)[C@H](Cc3ccc4c(c3)OB([C@@H](CC(C)C)NC(=O)[C@@H](Cc3ccccc3)NC(=O)c3cnccn3)O4)NC(=O)[C@@H](N)CC3CCC4OB([C@@H](CC(C)C)NC(=O)[C@@H](CC5CCCCC5)NC(=O)C5CNCCN5)OC4C3)C(=O)NCCCC[C@@H]3NC(=O)[C@@H](Cc4ccccc4)NC(=O)[C@H](CC(=O)O)NC(=O)CNC(=O)[C@H](CCCNC(=N)N)NC3=O)cc2O1` (stereo partly drawn), for which the growth was -44.8% (active) in the test on DU-145 prostate; -0.546% (active) in the test with K-562 leukemia; -20.3% (active) in the test on MALME-3M melanoma; -7.69% (active) with MDA-MB-231 breast; -89.2% (active) with RXF 393 renal; -52.7% (active) with SF-268 CNS. Moreover, the growth is -68.6% (active) with SF-295 CNS; -37.6% (active) in the test on SF-539 CNS; -11.7% (active) in the test on UACC-257 melanoma; 0.189% (active) with M14 melanoma; -49.1% (active) in the test on HCT-15 colon; -61.9% (active) with HT29 colon. Further, the growth in the test on SNB-75 CNS is -64% (active); in the test with SNB-19 CNS, -24.7% (active); in the test with U251 CNS it was -58.4% (active); with PC-3 prostate it was -48.4% (active); in the test on UACC-62 melanoma, -73.8% (active); with LOX IMVI melanoma it was -87.9% (active). Besides, the growth in the test with SK-MEL-28 melanoma was -31.7% (active).
For the compound `CC1=C/C(=C(\c2ccc(N(C)C)cc2)c2ccc([N+](C)(C)C)cc2)C=CC1=[N+](C)C`, the growth was 51.5% in the test on DU-145 prostate; 37.5% in the test on K-562 leukemia; 120% in the test with MALME-3M melanoma; 93.9% with MDA-MB-231 breast; 76.6% in the test on RXF 393 renal; 92% with SF-268 CNS. Further, the growth with SF-295 CNS is 48.4%; with SF-539 CNS, 78.6%; in the test on UACC-257 melanoma, 99.8%; in the test on M14 melanoma it was 77.5%; with HCT-15 colon it was 95.7%; in the test on HT29 colon, 36.5%. The growth with SNB-75 CNS was 80.5%; in the test with SNB-19 CNS, 77%; in the test on U251 CNS it was 25.7%; with PC-3 prostate, 72.9%; in the test on UACC-62 melanoma, 97.6%; in the test with LOX IMVI melanoma it was 69.1%. Besides, the growth with SK-MEL-28 melanoma is 72.3%.
Turning to `COc1ccc2c(c1)O/C(=C\c1cccc(OCC(=O)Nc3nc4c(s3)CCCC4)c1)C2=O`, the growth was 42.8% in the test on DU-145 prostate; 24.5% in the test with K-562 leukemia; 109% in the test on MALME-3M melanoma; 65.9% in the test on MDA-MB-231 breast; -15.4% (active) with RXF 393 renal; 89.4% with SF-268 CNS. Also, the growth with SF-295 CNS was 75.8%; in the test with SF-539 CNS it was 87.8%; in the test on UACC-257 melanoma, 95.1%; with M14 melanoma, 90.9%; in the test on HCT-15 colon, 84.8%; in the test on HT29 colon it was 84.7%. Moreover, the growth in the test with SNB-75 CNS is 29.3%; in the test on SNB-19 CNS, 76.1%; in the test on U251 CNS, 73.1%; in the test on SK-MEL-5 melanoma, 97.9%; in the test on UACC-62 melanoma it was 76.1%; with LOX IMVI melanoma, -100% (active). For the same compound, the growth in the test on SK-MEL-28 melanoma is 114%.
